Records with an inconclusive call do not appear. Calls of active or inactive are those of the source. Unless noted, calls come from the whole dose curve.
tested on: not listed separately; test: qHTS for Inhibitors of the Functional Ribonucleoprotein Complex (vRNP) of Lymphocytic Choriomeningitis Arenaviruses (LCMV): Viability assay - alamar blue signal for LCMV Primary Screen (AID 1347085; calls by dose curve; tested in HEK293 reporter line; note: nearly all actives have a fitted effect of over 80% in size); conditions: alamar blue viability counter-screen, LCMV vRNP screen cells; series mostly up to 57.5 µM; activity change, negative = lower viability: at the top concentration
% is set by controls: 0 for no effect and ±100 for the full control effect.

Structure (SMILES)	activity change, negative = lower viability
COc1ccc(C(=O)OCCc2ccc(O)cc2)cc1	7.38% (inactive)
COc1cc2c(c(OC)c1OC)-c1c(cc3c(c1OC)OCO3)CC(C)C(C)C2 (stereo not given)	16.1% (inactive)
CC1(C)C[C@H]2C3=CCC4[C@@]5(C)CC[C@H](O)C(C)(C)C5CC[C@@]4(C)[C@]3(C)[C@@H](O)[C@@H](O)[C@@]2(CO)[C@@H](O)[C@@H]1O (stereo not given in full)	8.66% (inactive)
NC1C(O)OC(CO)[C@@H](O)[C@@H]1O[C@H]1O[C@@H](C(=O)O)C(O)C(O)C1O (stereo not given in full)	14.5% (inactive)
COC(=O)CC(C)CCC=C(C)C (stereo not given)	6.04% [at 115 µM] (inactive)
C[C@H](NC(=O)[C@@H](O)c1cc(F)cc(F)c1)C(=O)N[C@@H]1C(=O)N(C)c2ccccc2-c2ccccc21	14.7% (inactive)
CC(=O)OC1C(OC(C)=O)C2C(C)CC3OC(=O)C(C)C3CC2(C)C1OC(C)=O (stereo not given)	12.9% (inactive)
CC(=O)CCc1ccc(O)cc1	12.6% [at 115 µM] (inactive)
COC1=C(C)C(O)=C(C(=O)/C=C/c2ccccc2)C(=O)C1(C)C	9.58% (inactive)
CC(C)CNC(=O)/C=C/C=C/CCCC/C=C/c1ccc2c(c1)OCO2	17.3% (inactive)
COc1c2c(c(C)c3c1C(=O)OC3)O[C@@]1(C)CC[C@@]3(O)C(C)(C)OC(=O)CC[C@]3(C)[C@H]1C2	1.99% (inactive)
CC1=CCC(C(C)C)=CC1	21.4% [at 115 µM] (inactive)
C=C1C[C@]23CC[C@H]4C(CO)(CO)C[C@@H](O)C[C@@]4(C)[C@@H]2CC[C@H]1C3	33.2% (inactive)
C[C@@H]1C(=O)O[C@H]2[C@H]1CC[C@@]1(C)C(=O)C=C[C@@](C)(O)[C@H]21	2.65% (inactive)
CCCCCCCCCCCCOC(C)=O	6.49% [at 115 µM] (inactive)
CC(C)=CCC[C@](C)(O[C@@H]1O[C@H](CO[C@@H]2OC[C@H](O[C@@H]3OC[C@@H](O)[C@H](O)[C@H]3O)[C@H](O)[C@H]2O)[C@@H](O)[C@H](O)[C@H]1O)C1CC[C@]2(C)C1[C@H](O)CC1[C@@]3(C)CC[C@H](O)C(C)(C)C3[C@@H](O)C[C@]12C (stereo not given in full)	11.4% (inactive)
CCC(=O)O[C@]1(C(=O)CO)CC[C@H]2[C@@H]3CCC4=CC(=O)CC[C@]4(C)[C@@H]3CC[C@@]21C	12.5% (inactive)
CC(C)=C[C@H]1C[C@H](C)[C@H]2CC[C@H](C)c3c(O[C@@H]4OC[C@@H](O)[C@H](O)C4O)c(O)c(C)c1c32 (stereo not given in full)	4.02% (inactive)
CC(=O)O[C@@H]1[C@H]2CC[C@@H]3[C@]1(C[C@@H](OC(C)=O)[C@@]1(O)C([C@@H]4O[C@@H]4C1(C)C)[C@]3(C)O)C[C@@]2(C)O (stereo not given in full)	-7.33% (inactive)
COc1cc2oc(=O)ccc2cc1O	7.1% (inactive)

Structure (SMILES)	activity change, negative = lower viability
COc1ccc(CCNC(=O)/C=C\c2ccccc2)cc1OC	-0.161% (inactive)
CN[C@H]1[C@@H](O[C@@H]2[C@H](O[C@@H]3[C@@H](O)[C@@H](O)[C@@H](N=C(N)N)[C@@H](O)[C@@H]3N=C(N)N)O[C@H](C)[C@@]2(O)C=O)O[C@@H](CO)[C@@H](O)[C@H]1O	6.63% [at 19.1 µM] (inactive)
C[C@]12CC[C@@H](O)CC1=CC(=O)C1C2CC[C@]2(C)C(=O)[C@H](O)CC12 (stereo not given in full)	21.3% (inactive)
COc1ccc(-c2cc(=O)c3c(O)cc(OC4OC(COC5OC(C)C(O)C(O)C5O)C(O)C(O)C4O)cc3o2)cc1O (stereo not given)	6.79% (inactive)
C/C=C(/C)C(=O)O[C@@H]1c2cc3c(c4c2[C@@]2(CO4)C(=O)C(OC)=C(OC)C=C2C[C@@H](C)[C@H]1C)OCO3	12.7% (inactive)
COC(=O)CC1[C@@]2(C)C[C@]34OC5(C)OC6(C7CC(=O)OC(c8ccoc8)[C@]7(C)CCC6(O5)[C@]13C)C(OC(C)=O)[C@]4(OC(C)=O)C2OC(C)=O (stereo not given in full)	7.53% (inactive)
COc1ccc(-c2oc3ccccc3c(=O)c2O)cc1	3.47% (inactive)
CC(=O)Oc1ccc2c(=O)c(-c3ccccc3)c(C)oc2c1	1.25% (inactive)
C/C=C(\C)C(=O)OC(C)(C)[C@H]1Cc2cc3ccc(=O)oc3cc2O1	6.9% (inactive)
COc1ccc(C(=O)OC2CC3CCC(C2)[N+]3(C)[O-])cc1OC (stereo not given)	-3.33% (inactive)
C=CC(C)(C)O[C@@H]1O[C@H](CO)[C@@H](O)[C@H](O)[C@H]1O	-15.3% (inactive)
CC12CCC3C(CCC4CC(O)CCC43C)C1CC(O)C2 (stereo not given)	7.62% (inactive)
C[C@@H]1O[C@@H](O[C@H]2CC[C@@H](O[C@H]3[C@H](O)C[C@H](c4ccc5c(c4O)C(=O)C4=C(C5=O)[C@@]5(O)C(=O)C[C@](C)(O[C@H]6CC[C@H](O[C@H]7C=CC(=O)[C@H](C)O7)[C@H](C)O6)C[C@@]5(O)C=C4)O[C@@H]3C)O[C@H]2C)C=CC1=O	-9.86% [at 24.7 µM] (inactive)
CNCC(=O)O	9.74% (inactive)
CCCC(=O)C(C)=O	16.8% [at 115 µM] (inactive)
O=C(Nc1ccc(Br)cc1)C(c1ccccc1)c1ccccc1	2.5% (inactive)
c1ccc(-c2ccc3ccccc3n2)cc1	4.77% (inactive)
COCCOCCOCCOC	22% [at 115 µM] (inactive)
O=[N+]([O-])c1cn2c(n1)OC[C@@H](OCc1ccc(OC(F)(F)F)cc1)C2	0.23% (inactive)
CC(C)=CCC/C(C)=C/COC=O	11% [at 115 µM] (inactive)

biological target: Nucleoprotein (Lymphocytic choriomeningitis virus (strain Armstrong)) (UniProt P09992); test: qHTS for Inhibitors of the Functional Ribonucleoprotein Complex (vRNP) of Lymphocytic Choriomeningitis Arenaviruses (LCMV): LCMV Primary Screen - GLuc reporter signal (AID 1347086); conditions: LCMV minigenome vRNP cell assay, Gaussia luciferase reporter; series mostly up to 57.5 µM; activity change, negative = inhibition: at the top concentration; note: nearly all actives have a fitted effect of over 70% in size
Sequence (P09992 whole entry, looked up): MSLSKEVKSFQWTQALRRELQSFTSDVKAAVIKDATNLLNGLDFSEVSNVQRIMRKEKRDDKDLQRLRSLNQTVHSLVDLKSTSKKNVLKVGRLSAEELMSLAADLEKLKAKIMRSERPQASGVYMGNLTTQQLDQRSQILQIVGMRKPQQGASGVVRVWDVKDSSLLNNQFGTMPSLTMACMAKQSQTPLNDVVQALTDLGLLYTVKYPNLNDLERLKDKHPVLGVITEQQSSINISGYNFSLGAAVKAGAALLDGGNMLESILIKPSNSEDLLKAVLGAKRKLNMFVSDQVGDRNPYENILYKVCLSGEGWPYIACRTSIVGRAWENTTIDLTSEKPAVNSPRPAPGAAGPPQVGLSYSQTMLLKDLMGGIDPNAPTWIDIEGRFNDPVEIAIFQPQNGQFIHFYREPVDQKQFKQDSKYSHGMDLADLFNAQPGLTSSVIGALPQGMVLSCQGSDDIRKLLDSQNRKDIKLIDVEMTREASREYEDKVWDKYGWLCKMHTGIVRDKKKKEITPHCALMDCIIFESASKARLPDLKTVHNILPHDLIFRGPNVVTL

Structure (SMILES)	activity change, negative = inhibition
COc1ccc(C(=O)OCCc2ccc(O)cc2)cc1	-4.98% (inactive)
COc1cc2c(c(OC)c1OC)-c1c(cc3c(c1OC)OCO3)CC(C)C(C)C2 (stereo not given)	-4.65% (inactive)
CC1(C)C[C@H]2C3=CCC4[C@@]5(C)CC[C@H](O)C(C)(C)C5CC[C@@]4(C)[C@]3(C)[C@@H](O)[C@@H](O)[C@@]2(CO)[C@@H](O)[C@@H]1O (stereo not given in full)	12.6% (inactive)
NC1C(O)OC(CO)[C@@H](O)[C@@H]1O[C@H]1O[C@@H](C(=O)O)C(O)C(O)C1O (stereo not given in full)	25.8% (inactive)
COC(=O)CC(C)CCC=C(C)C (stereo not given)	4.6% [at 115 µM] (inactive)
C[C@H](NC(=O)[C@@H](O)c1cc(F)cc(F)c1)C(=O)N[C@@H]1C(=O)N(C)c2ccccc2-c2ccccc21	9.21% (inactive)
CC(=O)OC1C(OC(C)=O)C2C(C)CC3OC(=O)C(C)C3CC2(C)C1OC(C)=O (stereo not given)	26.5% (inactive)
CC(=O)CCc1ccc(O)cc1	11.4% [at 115 µM] (inactive)
COC1=C(C)C(O)=C(C(=O)/C=C/c2ccccc2)C(=O)C1(C)C	5.19% (inactive)
CC(C)CNC(=O)/C=C/C=C/CCCC/C=C/c1ccc2c(c1)OCO2	25.7% (inactive)
COc1c2c(c(C)c3c1C(=O)OC3)O[C@@]1(C)CC[C@@]3(O)C(C)(C)OC(=O)CC[C@]3(C)[C@H]1C2	-6.88% (inactive)
CC1=CCC(C(C)C)=CC1	-0.764% [at 115 µM] (inactive)
C=C1C[C@]23CC[C@H]4C(CO)(CO)C[C@@H](O)C[C@@]4(C)[C@@H]2CC[C@H]1C3	-20.4% (inactive)
C[C@@H]1C(=O)O[C@H]2[C@H]1CC[C@@]1(C)C(=O)C=C[C@@](C)(O)[C@H]21	21.1% (inactive)
CCCCCCCCCCCCOC(C)=O	8.75% [at 115 µM] (inactive)
CC(C)=CCC[C@](C)(O[C@@H]1O[C@H](CO[C@@H]2OC[C@H](O[C@@H]3OC[C@@H](O)[C@H](O)[C@H]3O)[C@H](O)[C@H]2O)[C@@H](O)[C@H](O)[C@H]1O)C1CC[C@]2(C)C1[C@H](O)CC1[C@@]3(C)CC[C@H](O)C(C)(C)C3[C@@H](O)C[C@]12C (stereo not given in full)	1.07% (inactive)
CCC(=O)O[C@]1(C(=O)CO)CC[C@H]2[C@@H]3CCC4=CC(=O)CC[C@]4(C)[C@@H]3CC[C@@]21C	41.6% (inactive)
CC(C)=C[C@H]1C[C@H](C)[C@H]2CC[C@H](C)c3c(O[C@@H]4OC[C@@H](O)[C@H](O)C4O)c(O)c(C)c1c32 (stereo not given in full)	8.08% (inactive)
CC(=O)O[C@@H]1[C@H]2CC[C@@H]3[C@]1(C[C@@H](OC(C)=O)[C@@]1(O)C([C@@H]4O[C@@H]4C1(C)C)[C@]3(C)O)C[C@@]2(C)O (stereo not given in full)	29.8% (inactive)
COc1cc2oc(=O)ccc2cc1O	7.26% (inactive)

Structure (SMILES)	activity change, negative = inhibition
COc1ccc(CCNC(=O)/C=C\c2ccccc2)cc1OC	11.1% (inactive)
CN[C@H]1[C@@H](O[C@@H]2[C@H](O[C@@H]3[C@@H](O)[C@@H](O)[C@@H](N=C(N)N)[C@@H](O)[C@@H]3N=C(N)N)O[C@H](C)[C@@]2(O)C=O)O[C@@H](CO)[C@@H](O)[C@H]1O	-2.89% [at 19.1 µM] (inactive)
C[C@]12CC[C@@H](O)CC1=CC(=O)C1C2CC[C@]2(C)C(=O)[C@H](O)CC12 (stereo not given in full)	26.8% (inactive)
COc1ccc(-c2cc(=O)c3c(O)cc(OC4OC(COC5OC(C)C(O)C(O)C5O)C(O)C(O)C4O)cc3o2)cc1O (stereo not given)	7.81% (inactive)
C/C=C(/C)C(=O)O[C@@H]1c2cc3c(c4c2[C@@]2(CO4)C(=O)C(OC)=C(OC)C=C2C[C@@H](C)[C@H]1C)OCO3	2.75% (inactive)
COC(=O)CC1[C@@]2(C)C[C@]34OC5(C)OC6(C7CC(=O)OC(c8ccoc8)[C@]7(C)CCC6(O5)[C@]13C)C(OC(C)=O)[C@]4(OC(C)=O)C2OC(C)=O (stereo not given in full)	22.6% (inactive)
COc1ccc(-c2oc3ccccc3c(=O)c2O)cc1	12.6% (inactive)
CC(=O)Oc1ccc2c(=O)c(-c3ccccc3)c(C)oc2c1	9.78% (inactive)
C/C=C(\C)C(=O)OC(C)(C)[C@H]1Cc2cc3ccc(=O)oc3cc2O1	-12.1% (inactive)
COc1ccc(C(=O)OC2CC3CCC(C2)[N+]3(C)[O-])cc1OC (stereo not given)	18.2% (inactive)
C=CC(C)(C)O[C@@H]1O[C@H](CO)[C@@H](O)[C@H](O)[C@H]1O	0.505% (inactive)
CC12CCC3C(CCC4CC(O)CCC43C)C1CC(O)C2 (stereo not given)	18% (inactive)
C[C@@H]1O[C@@H](O[C@H]2CC[C@@H](O[C@H]3[C@H](O)C[C@H](c4ccc5c(c4O)C(=O)C4=C(C5=O)[C@@]5(O)C(=O)C[C@](C)(O[C@H]6CC[C@H](O[C@H]7C=CC(=O)[C@H](C)O7)[C@H](C)O6)C[C@@]5(O)C=C4)O[C@@H]3C)O[C@H]2C)C=CC1=O	-12.6% [at 24.7 µM] (inactive)
CNCC(=O)O	18.2% (inactive)
CCCC(=O)C(C)=O	13.6% [at 115 µM] (inactive)
O=C(Nc1ccc(Br)cc1)C(c1ccccc1)c1ccccc1	-5.19% (inactive)
c1ccc(-c2ccc3ccccc3n2)cc1	1.84% (inactive)
COCCOCCOCCOC	2.98% [at 115 µM] (inactive)
O=[N+]([O-])c1cn2c(n1)OC[C@@H](OCc1ccc(OC(F)(F)F)cc1)C2	4.91% (inactive)
CC(C)=CCC/C(C)=C/COC=O	28.3% [at 115 µM] (inactive)

Source: PubChem BioAssay (NCATS)
